TWEAK Fn14 block – inhibitors of TWEAK-Fn14 interaction signaling; TWEAK-stimulated Fn14 reporter cells, luciferase luminescence, 8 h; inhibition, % at 10 µM; 2% of 360,000 active; in the data active = inhibition above about 50%
HIF-2a inh – blocks HIF-2a reporter activity | 786-0 RCC cells HIF-2a reporter, luciferase luminescence, overnight | inhibition, % at 18.8 µM | 0.72% of 360,000 active | AID 624352;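 active = inhibition of the luminescence signal of 40% or more relative to plate controls, in a single-dose primary screen at 18.75 µM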
CF NFkB inh – cystic fibrosis NF-kB activation inhibition; KKLEB NF-kB-GFP reporter, PAF-induced, GFP fluorescence overnight; 0.86% of 360,000 active; inhibition, % at 5 µM;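 active = at least 50% inhibition at 5 µM, scaled per plate between neutral and stimulator controls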;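 also: PAF is a Pseudomonas aeruginosa culture filtrate used as stimulus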
TROY NFkB inh – inhibitors of TROY-dependent NF-kB signaling; AID 1347056; 0.98% of 360,000 active; Q293 LMP1-TROYcd NF-kB luciferase reporter, 4 h; inhibition, % at 10 µM;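 active = compounds whose plate-normalised and pattern-corrected inhibition of the luciferase reporter signal at the single screening dose is 50% or more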
Peg3 prom inh-1 – inhibitors of Peg3 promoter. HeLa PEG-Prom luciferase reporter, luminescence, overnight. inhibition, % at 20 µM. 1.7% of 360,000 active;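 active = inhibition of at least 50% at 20 µM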
KKLEB cytotox – counter-screen for CF NF-kB inhibitors: cytotoxicity | KKLEB CF airway cells viability, ATPlite luminescence, overnight; active compounds read low; cells stimulated with P. aeruginosa culture filtrate | activity change (cytotoxicity), % at 5 µM | 0.36% of 360,000 active;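 active = corrected activity change at or below -50% at 5 µM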
Peg3 prom inh-2 – confirmation of Peg3 promoter inhibitors | inhibition, % at 20 µM | HeLa PEG-Prom luciferase reporter, luminescence, overnight | shares compounds with Peg3 prom inh-1 | AID 602417 | 84% of 1,300 active;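 active = at 20 µM dose, 40% or more inhibition averaged across four replicates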
Of the large screens only hits and unclear results are named; the others gave an inactive call (follow-up assays come after a bar, where shown). Hits are enriched below; roughly 3.9% of the tested compounds scored in any of these assays.

CCOC(=O)N1CCN(S(=O)(=O)c2ccc(C(=O)NNc3nc4c(C)cc(C)cc4s3)cc2)CC1	Peg3 prom inh-1 56 | Peg3 prom inh-2 92
CC(=O)c1cccc(-c2ccnc3c2CC(C(=O)Nc2cccc(NS(C)(=O)=O)c2)O3)c1 (stereo unspecified)	Peg3 prom inh-1 59 | Peg3 prom inh-2 57
CCN(C(=O)COc1ccccc1)C1CCCCC1	none
COc1cc(/C=C/C(=O)CC(=O)/C=C/c2ccc(O)c(OC)c2)ccc1O	Peg3 prom inh-1 64.0 | Peg3 prom inh-2 inactive
COC(=O)c1ccccc1NC(=O)CN(c1ccccc1)S(=O)(=O)N(C)C	none
O=C(N/N=C/c1ccc(OC(F)F)cc1OC(F)F)c1ccc(Br)cc1	none
CCOC(=O)c1c(NC(=O)c2ccc(S(=O)(=O)N3CCOCC3)cc2)sc2c1CC(C)(C)NC2(C)C	Peg3 prom inh-1 53.4 | Peg3 prom inh-2 inactive
COc1ccccc1N(CC(=O)N/N=C/c1c(O)ccc2ccccc12)S(C)(=O)=O	Peg3 prom inh-1 50 | Peg3 prom inh-2 70
COC(=O)[C@@]1(C)[C@H]2C(=O)N(Cc3ccccc3)C(=O)[C@H]2[C@H]2CN=C(SCc3ccc(C#N)cc3)N21	none
O=C(O)c1cccc(COc2ccc(CO)cc2Cl)c1	TWEAK Fn14 block 71.5, HIF-2a inh 88.8, Peg3 prom inh-1 100.0 | Peg3 prom inh-2 87.8
CC(=O)OC(COc1ccccc1)Cn1cnc2ccccc21 (stereo unspecified)	none
CC(C)C[C@@H](CN1CCC[C@@H]1CN1C(=S)NC[C@@H]1Cc1ccccc1)N1C[C@H](Cc2ccc(O)cc2)N(CC2CCCCC2)C1=S	none
C=CCc1cccc(/C=N/NC(=O)C(C)Nc2cccc(C)c2)c1O (stereo unspecified)	Peg3 prom inh-1 50 | Peg3 prom inh-2 44
COc1ccc(NC(=O)N(Cc2ccc3c(c2)OCO3)C2CC(=O)N(c3ccc(OC)cc3)C2=O)cc1 (stereo unspecified)	none
O=C(/C=C/c1cccs1)Nc1nncs1	none
CCc1nc(Nc2ccc(N3CCN(C(C)=O)CC3)cc2)c2oc3ccccc3c2n1	Peg3 prom inh-1 79 | Peg3 prom inh-2 68
CCCN1C(=O)/C(=C/c2nc3ccccc3c(=O)[nH]2)c2ccccc21	none
COC(=O)C1=C(C(=O)OC)C(C(=O)OC)C(C(=O)OC)C(C(=O)OC)(C(=O)OC)C(C(=O)OC)=C1C(=O)OC (stereo unspecified)	Peg3 prom inh-1 107 | Peg3 prom inh-2 99
CCc1cccc(NC(=O)c2ccc3c(=O)n4c(nc3c2)CCCCC4)c1	none
Cc1ccc(C)c(OCC(O)CN2CCC(CN3C(=O)c4cccc5cccc(c45)C3=O)CC2)c1 (stereo unspecified)	Peg3 prom inh-1 99 | Peg3 prom inh-2 97
COc1cc(CNCCCN2CCOCC2)cc(Br)c1OCc1ccc(Cl)cc1	Peg3 prom inh-1 99.7 | Peg3 prom inh-2 100.3
CC(C)CNc1ncnc2c1sc1nc(N3CCOCC3)c3c(c12)CC(C)(C)OC3	none
Cc1ccc(-n2nnnc2SCC(=O)Nc2ccccc2N2CCCCC2)cc1C	none
NS(=O)(=O)c1ccc(CCNc2nn3c(-c4ccc(F)c(Cl)c4)cnc3s2)cc1	TWEAK Fn14 block 56.1, Peg3 prom inh-1 66.5 | Peg3 prom inh-2 95.1
Cc1cc(C)c2c3c(sc2n1)C(c1cccc(F)c1)C(C#N)=C(N)O3 (stereo unspecified)	none
CN(C)CCNC(=O)c1sc2nc(-c3ccccc3)cc(C(F)(F)F)c2c1N	Peg3 prom inh-1 61.0 | Peg3 prom inh-2 70.4
COc1cc(CNCc2ccccc2C(F)(F)F)cc(OC)c1	none
CCOC(=O)c1c(C)n(C)c2ccc(OCC(O)Cn3nc(C)c(Br)c3C)cc12 (stereo unspecified)	none
COc1cc(/C=C(\C#N)c2nc3ccc(C)cc3[nH]2)cc([N+](=O)[O-])c1O	TWEAK Fn14 block 50.9
O=C(Nc1nc(-c2ccc3c(c2)OCCO3)cs1)c1ccc(S(=O)(=O)N2CCCCC2)cc1	none
COc1ccccc1NC(=O)Cn1cnc2c(oc3ccccc32)c1=O	none
CN(Cc1cccs1)c1ncnc2sccc12	none
CC(C)c1ccc(/C=N/NC(=O)c2nnn(-c3nonc3N)c2CN(C)C2CCCCC2)cc1	Peg3 prom inh-1 64.6 | Peg3 prom inh-2 inactive
Cn1c(=O)c2cc(S(=O)(=O)Nc3cc(C(=O)O)cc(C(=O)O)c3)ccc2n(C)c1=O	none
O=C(NC(Cc1ccccc1)C(=O)NCCc1ccccn1)c1cccs1 (stereo unspecified)	none
CC(NC(=O)COC(=O)c1cccs1)c1ccccc1 (stereo unspecified)	none
CC(C)(C)c1ccc(C(=O)N2CCNCC2)cc1	none
C=CCC[C@@H](Cc1ccc(F)cc1)C(=O)OC[C@@H](Cc1c[nH]c2ccccc12)NC(=O)[C@H](CC=C)CC(=O)N[C@H](CO)Cc1ccccc1	Peg3 prom inh-1 51.7 | Peg3 prom inh-2 inactive
Cc1ccc2nc(N(CCCN(C)C)C(=O)CS(=O)(=O)c3ccccc3)sc2c1	none
NC(=O)c1cc([N+](=O)[O-])ccc1NCc1ccc(N)cc1	TWEAK Fn14 block 84, HIF-2a inh 93, TROY NFkB inh 67, Peg3 prom inh-1 81 | Peg3 prom inh-2 78
CN(C)CCNc1ccc2ncn3c4ccc(O)cc4c(=O)c1c23	HIF-2a inh 49, Peg3 prom inh-1 101 | Peg3 prom inh-2 71
O=C(Nc1ccncc1)C1CCN(S(=O)(=O)c2ccccc2)CC1	none
C=CCOC(=O)CCC(=O)Nc1cccc2ccccc12	none
CC(C)CC(NC(=O)C1CCC(C)CC1)C(=O)Nc1ccc2c(c1)OCCO2 (stereo unspecified)	TWEAK Fn14 block 68
Cc1cc(C(F)(F)Cl)n2ncc(-c3ccccn3)c2n1	none
CC(=O)NC(c1ccc(N(C)C)cc1)c1cc(Cl)c2cccnc2c1O (stereo unspecified)	Peg3 prom inh-1 59 | Peg3 prom inh-2 68
Oc1[nH]c2ccc(Br)cc2c1N=NC(=S)Nc1ccc(F)cc1	TWEAK Fn14 block 62.9, Peg3 prom inh-1 65.4 | Peg3 prom inh-2 67.5
CCCCN(C(=O)CCC(=O)Nc1cc(C)on1)C(C(=O)NC1CCCC1)c1cccc(OC)c1 (stereo unspecified)	none
O=c1c2ccccc2sc2nc(CCl)nn12	Peg3 prom inh-1 104 | Peg3 prom inh-2 93
O=C(C[C@H]1C[C@@H]2c3cc(NS(=O)(=O)c4ccccc4)ccc3O[C@@H]2[C@H](CO)O1)NC1CCCC1	none
CN(C)c1ccc(/C=N/NC(=O)c2nnn(-c3nonc3N)c2COc2ccc(F)cc2)cc1	Peg3 prom inh-1 86.9 | Peg3 prom inh-2 50.8
CC(C)c1nnc(NC(=O)CCS(=O)(=O)c2ccccc2)s1	none
O=C(Nc1ccccc1)c1nc[nH]c1C(=O)NCCCCCCNC(=O)c1[nH]cnc1C(=O)Nc1ccccc1	TWEAK Fn14 block 68.5, Peg3 prom inh-1 61.6 | Peg3 prom inh-2 56.8

Assay outcomes as filed in PubChem.
